# Unmarked numbers belong to inactive results. A call without a number means that no potency is given here. For part of these data: Potency and affinity values are given separately. The source made the active and inactive calls. Unless noted, the rule behind the calls is not given here.
# Tests used:
# [1] = antimalarial activity against Dd2 strain (AID 2302;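 active = growth inhibition above 50% at the single 2 µM test dose, taken to imply half-maximal potency below 2 µM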); conditions: P. falciparum Dd2 in RBCs, LDH growth readout, 72 h; at 2 µM; stronger effect = higher value
# [2] = human hepatoma cell viability loss – ATP luminescence, cytotoxicity control for P. falciparum antimalarial project, primary screen (AID 2303;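 active = inhibition above 50%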); conditions: HepG2 viability, 24-48 h, at 10 µM, stronger effect = higher value
# [3] = target: L-lactate dehydrogenase (Plasmodium falciparum (isolate CDC / Honduras)) (UniProt Q27743); experiment: PfLDH activity inhibition – cell lysate, 3D7 strain, counter-screen for P. falciparum growth inhibition project (AID 2304); conditions: P. falciparum 3D7 crude extract, LDH APAD/NBT absorbance; at 2 µM; stronger effect = higher value
# [4] = inhibition of 3D7 malaria parasite growth – strain 3D7 (AID 2306); conditions: P. falciparum 3D7 erythrocytic growth, LDH absorbance, 72 h; at 2 µM; stronger effect = higher value
# [5] = target: Calcium-dependent protein kinase 1 (Plasmodium falciparum (isolate 3D7)) (UniProt P62344); experiment: PfCDPK1 kinase inhibitors, biochemical, TCAMS library (AID 1159585; cut-off not given, nearly all actives have IC50 up to about 0.98 µM;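 note: inhibitors leave more ATP so luminescence rises with inhibition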); conditions: recombinant PfCDPK1, Kinase-Glo ATP depletion luminescence
# [6] = target: Plasmodium falciparum protein kinase 6 (PK6, PF3D7_1337100) (UniProt Q8IDW1); experiment: PfPK6 kinase inhibitors, biochemical, TCAMS library (AID 1159586); conditions: recombinant PfPK6, Kinase-Glo ATP depletion luminescence
# [7] = target: Protein kinase 7 (PK7), Plasmodium falciparum 3D7 (PF3D7_0213400) (UniProt Q7YTF7); experiment: inhibition of Plasmodium PK7 catalytic activity – biochemical, TCAMS antimalarial set, Kinase-Glo luminescence (AID 1159587); conditions: recombinant PfPK7, Kinase-Glo ATP depletion luminescence
# [8] = target: Calcium-dependent protein kinase 4 (Plasmodium falciparum (isolate 3D7)) (UniProt Q8IBS5); experiment: PfCDPK4 kinase inhibitors, biochemical, TCAMS library (AID 1159588; cut-off not given, nearly all actives have IC50 up to about 0.91 µM); conditions: recombinant PfCDPK4, Kinase-Glo ATP depletion luminescence
# Sequence of Calcium-dependent protein kinase 4 (Plasmodium falciparum (isolate 3D7)) (Q8IBS5 whole entry, looked up): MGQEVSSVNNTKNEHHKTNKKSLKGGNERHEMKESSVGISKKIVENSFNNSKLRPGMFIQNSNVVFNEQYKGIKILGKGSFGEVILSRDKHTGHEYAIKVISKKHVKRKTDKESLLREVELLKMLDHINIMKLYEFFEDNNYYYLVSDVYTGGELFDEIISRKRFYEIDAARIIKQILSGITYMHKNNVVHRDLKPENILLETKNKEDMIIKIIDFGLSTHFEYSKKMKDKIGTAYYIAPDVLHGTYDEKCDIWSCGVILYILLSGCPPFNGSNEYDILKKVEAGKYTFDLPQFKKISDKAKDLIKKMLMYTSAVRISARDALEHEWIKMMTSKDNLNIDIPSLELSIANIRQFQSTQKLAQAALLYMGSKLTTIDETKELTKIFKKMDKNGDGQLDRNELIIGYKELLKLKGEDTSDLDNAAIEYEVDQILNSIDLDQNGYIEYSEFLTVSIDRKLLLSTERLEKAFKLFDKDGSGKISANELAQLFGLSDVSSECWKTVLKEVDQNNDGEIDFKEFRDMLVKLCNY
# Sequence of Protein kinase 7 (PK7), Plasmodium falciparum 3D7 (PF3D7_0213400) (Q7YTF7 1-343): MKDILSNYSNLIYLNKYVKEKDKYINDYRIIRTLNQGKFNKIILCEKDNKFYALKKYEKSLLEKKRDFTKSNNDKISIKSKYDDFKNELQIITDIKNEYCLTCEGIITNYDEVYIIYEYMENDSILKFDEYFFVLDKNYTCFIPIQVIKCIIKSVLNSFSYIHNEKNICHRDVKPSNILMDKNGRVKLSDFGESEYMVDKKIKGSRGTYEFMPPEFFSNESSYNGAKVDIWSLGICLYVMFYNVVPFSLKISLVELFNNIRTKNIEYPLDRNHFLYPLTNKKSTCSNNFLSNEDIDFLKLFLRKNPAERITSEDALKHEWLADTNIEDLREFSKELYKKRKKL
# Sequence of Calcium-dependent protein kinase 1 (Plasmodium falciparum (isolate 3D7)) (P62344 whole entry, looked up): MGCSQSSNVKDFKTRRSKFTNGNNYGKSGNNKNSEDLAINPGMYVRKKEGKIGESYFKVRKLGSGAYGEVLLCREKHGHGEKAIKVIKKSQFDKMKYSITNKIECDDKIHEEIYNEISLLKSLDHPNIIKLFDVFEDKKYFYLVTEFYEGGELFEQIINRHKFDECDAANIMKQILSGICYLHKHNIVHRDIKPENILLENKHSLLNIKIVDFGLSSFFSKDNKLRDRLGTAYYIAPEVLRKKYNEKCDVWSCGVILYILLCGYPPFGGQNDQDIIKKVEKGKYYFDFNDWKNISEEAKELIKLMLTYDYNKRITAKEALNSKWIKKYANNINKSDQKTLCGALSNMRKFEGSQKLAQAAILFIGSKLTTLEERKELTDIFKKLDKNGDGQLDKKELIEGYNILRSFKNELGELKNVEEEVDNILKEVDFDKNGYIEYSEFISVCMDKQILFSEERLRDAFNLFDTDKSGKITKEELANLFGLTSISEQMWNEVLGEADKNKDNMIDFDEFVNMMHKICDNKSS
# Sequence of Plasmodium falciparum protein kinase 6 (PK6, PF3D7_1337100) (Q8IDW1 1-305): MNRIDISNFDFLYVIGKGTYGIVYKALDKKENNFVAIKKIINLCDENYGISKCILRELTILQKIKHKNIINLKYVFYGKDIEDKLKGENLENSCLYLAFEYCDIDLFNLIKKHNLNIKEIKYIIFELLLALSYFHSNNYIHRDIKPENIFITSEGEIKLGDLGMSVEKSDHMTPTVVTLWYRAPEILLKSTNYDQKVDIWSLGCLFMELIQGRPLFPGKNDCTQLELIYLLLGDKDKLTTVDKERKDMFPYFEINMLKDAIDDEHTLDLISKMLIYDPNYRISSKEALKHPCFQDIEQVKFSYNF
# Sequence of L-lactate dehydrogenase (Plasmodium falciparum (isolate CDC / Honduras)) (Q27743 whole entry, looked up): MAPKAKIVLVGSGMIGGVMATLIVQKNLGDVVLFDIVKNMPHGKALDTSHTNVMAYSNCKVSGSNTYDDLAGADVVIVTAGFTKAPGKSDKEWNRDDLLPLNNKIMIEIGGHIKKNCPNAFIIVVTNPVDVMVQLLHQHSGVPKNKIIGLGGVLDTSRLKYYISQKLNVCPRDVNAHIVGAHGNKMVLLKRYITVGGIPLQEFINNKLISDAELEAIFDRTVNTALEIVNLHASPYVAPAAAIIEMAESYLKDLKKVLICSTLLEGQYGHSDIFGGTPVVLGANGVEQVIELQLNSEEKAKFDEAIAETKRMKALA
Compound,growth inhibition [1],inhibition [2],inhibition [3] [%],growth inhibition [4],outcome [5],outcome [6],outcome [7],outcome [8]
CC(C)CC1(C(=O)OC(C)(C)C)CC(C(=O)OC(C)(C)C)C(c2cccs2)N1C(=O)c1ccc(C(C)(C)C)cc1 (stereo not drawn),100% (active),21%,-2,101% (active),inactive,inactive,inactive,inactive
O=C(NC1CCCCC1)N(Cc1cccc(-c2ccc(CNCCc3ccccc3)cc2)c1)C1CCN(Cc2ccccc2)CC1,93% (active),61% (active),4,93% (active),inactive,inactive,inactive,inactive
CCC[C@@H]([C@@H](CC1CCCCC1)C(=O)N[C@H](C(=O)Nc1nccs1)C(C)(C)SCCOCCOCC)N(O)C=O,97% (active),40%,-5,100% (active),inactive,inactive,inactive,inactive
CCOc1ccc2ccccc2c1C(=O)Nc1cc(C)nn1-c1nc(C)cc(=O)[nH]1,86% (active),28%,-1,93% (active),inactive,inactive,inactive,inactive
CCN1CCc2c1cc(C(=O)N[C@@H](Cc1ccccc1)[C@H](O)CNC(C)(C)c1cccc(C(F)(F)F)c1)cc2N1CCCCS1(=O)=O,99% (active),6%,-1,100% (active),inactive,inactive,inactive,inactive
CC(C)c1ccc(O)cc1Nc1ccnc2ccc(C(F)(F)F)cc12,90% (active),6%,-6,97% (active),inactive,inactive,inactive,inactive
CC(=O)N1c2ccccc2C(C)=CC1(C)C,11%,3%,1,97% (active),inactive,inactive,inactive,inactive
CCCCN(CCCC)Cc1cc(Nc2ccnc3cc(Cl)ccc23)ccc1O,87% (active),67% (active),-1,102% (active),inactive,inactive,inactive,inactive
O=C(NCCc1ccccc1)N(Cc1cccc(-c2ccc(CNCCc3ccccc3)cc2)c1)C1CCN(Cc2ccccc2)CC1,91% (active),94% (active),-5,90% (active),inactive,inactive,inactive,inactive
O=C(c1ccccc1[N+](=O)[O-])N(Cc1ccccc1)c1ccccn1,-2%,0%,-1,91% (active),inactive,inactive,inactive,inactive
CCNc1cc(C(=O)N[C@@H](Cc2ccccc2)[C@H](O)CNCCCc2ccc(OC)cc2)cc(N2CCCC2=O)c1,96% (active),4%,2,99% (active),inactive,inactive,inactive,inactive
COc1ccc(C(=O)NC(Nc2ccc([N+](=O)[O-])cc2)C(Cl)(Cl)Cl)cc1 (stereo not drawn),83% (active),15%,1,95% (active),inactive,inactive,inactive,inactive
CCOC(=O)C(NC(=O)Cc1ccccc1)C(C)C (stereo not drawn),98% (active),39%,4,96% (active),inactive,inactive,inactive,inactive
C=C(C)Cn1cc(C2CCN(CCN3CCC(CNC(=O)c4ccc(-c5ccc(C#N)cc5)cc4)CC3)CC2)c2ccccc21,94% (active),64% (active),-3,99% (active),inactive,inactive,inactive,inactive
O=C(Cc1cc(F)cc(F)c1)NC1CCN(c2ccnc3cc(Cl)ccc23)C1 (stereo not drawn),101% (active),13%,0,82% (active),inactive,inactive,inactive,inactive
Cc1ccc(CN2CCCN(Cc3cccc(NC(=O)c4ccc(-c5ccccc5)cc4)c3)CC2)cc1C,19%,43%,-4,84% (active),inactive,inactive,inactive,inactive
C=CCNC(=O)C(C)c1ccc2cc(OC)ccc2c1 (stereo not drawn),90% (active),4%,1,92% (active),inactive,inactive,inactive,inactive
O=C(/C=C/c1c(Cl)cccc1Cl)NC1CCC(CN2CCC(Cc3cc4ccccc4[nH]3)CC2)CC1 (stereo not drawn),17%,97% (active),-1,91% (active),inactive,inactive,inactive,inactive

Compound,growth inhibition [1],inhibition [2],inhibition [3] [%],growth inhibition [4],outcome [5],outcome [6],outcome [7],outcome [8]
Cc1cccc(Nc2nc3nonc3nc2Nc2cccc(Cl)c2Cl)c1C,95% (active),88% (active),2,91% (active),inactive,inactive,inactive,inactive
CC(CCNc1c2ccccc2nc2ccccc12)N1CCN(C)CC1 (stereo not drawn),-2%,25%,5,101% (active),inactive,inactive,inactive,inactive
CCCCOC(=O)[C@H](CCC)NC(=O)c1ccc(NS(=O)(=O)c2ccc3nc(N)[nH]c(=O)c3c2)cc1,3%,66% (active),-1,99% (active),inactive,inactive,inactive,inactive
CC(C)Cn1c(N)cc(=O)n(C)c1=O,0%,3%,3,100% (active),inactive,inactive,inactive,inactive
CC(C)(CNC(=O)[C@@H]1CCCN(CCOc2ccc(F)c(F)c2)C1)c1nc(-c2ccc(Cl)c(O)c2)c(-c2ccncc2)[nH]1,77% (active),72% (active),-1,101% (active),inactive,inactive,inactive,inactive
Cc1cc(N(C)C)nc(Nc2ccc(NC(=O)c3ccccc3Cl)cc2)n1,31%,3%,-2,88% (active),inactive,inactive,inactive,inactive
O=C(c1cc(-c2ccccc2O)on1)N1CCN(C(c2ccccc2)c2ccccc2)CC1,88% (active),12%,1,97% (active),inactive,inactive,inactive,inactive
Fc1ccc2nc(-c3ccc(-c4cccc(CN5CCC(CCN6CCCCC6)CC5)c4)cc3)[nH]c2c1,100% (active),96% (active),5,101% (active),inactive,inactive,inactive,inactive
CCC(C)c1ccc(-n2c(Nc3ccccc3)nc3cc(S(N)(=O)=O)ccc32)cc1 (stereo not drawn),28%,0%,4,88% (active),inactive,inactive,inactive,inactive
O=C(c1cccc(COc2ccc3c(c2)CCN(C2CCCC2)CC3)c1)N1CCN(c2ccncc2)CC1,35%,49%,-8,100% (active),inactive,inactive,inactive,inactive
O=C(Nc1cccc(CN2CCCN(Cc3ccccc3)CC2)c1)c1cc2ccccc2s1,28%,41%,1,87% (active),inactive,inactive,inactive,inactive
O=C(Nc1ccc(Cl)cc1)Nc1cccc(-c2ccc(-c3nc4ccc(F)cc4[nH]3)cc2)c1,99% (active),73% (active),-1,101% (active),inactive,inactive,inactive,inactive
O[C@@H](c1ccccc1)[C@@H]1CN(Cc2ccccc2)CC[C@@]1(O)c1ccccc1,82% (active),4%,-2,91% (active),inactive,inactive,inactive,inactive
CCC(C)CN1C(=O)C(c2ccccc2)(c2ccccc2)N=C1N (stereo not drawn),79% (active),11%,4,98% (active),inactive,inactive,inactive,inactive
CC(C)(Oc1c(C2CCN(CCCCNC(=O)c3ccc(-c4ccc(Cl)cc4)cc3)CC2)ccc2c1CCCC2)C(N)=O,5%,100% (active),1,93% (active),inactive,inactive,inactive,inactive
CCOC(=O)c1cn(CC)c2cc(N3CCCCC3)c(F)cc2c1=O,96% (active),0%,2,97% (active),inactive,inactive,inactive,inactive
CCC(CC)OC(=O)C(C)c1cccc(C(=O)c2ccccc2)c1 (stereo not drawn),0%,-8%,6,93% (active),inactive,inactive,inactive,inactive
CCCN(c1ccc(C(F)(F)F)cc1[N+](=O)[O-])S(=O)(=O)C(c1ccccc1)c1ccc(C(F)(F)F)cc1[N+](=O)[O-] (stereo not drawn),49%,-11%,1,94% (active),inactive,inactive,inactive,inactive
